# Assay outcomes from PubChem BioAssay.
# NRP1-CendR mod – modulators of CendR peptide binding to human neuropilin-1; actives 0.85% (n = 360,000); FAM-RPARPAR peptide binding to NRP-1, fluorescence polarization; inhibition, % at 25 µM; AID 602438; O14786;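 active means inhibition or corrected inhibition above about 18%, plus a signal ratio from 0.5 to 1.5, limit read from the data, passing the limit was not always enough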
# PKA-R1A activ – activates the PKA-R1A holoenzyme complex. P00514+P68181. PKA-R1A dissociation, Cy5-IP20 fluorescence polarization; scaled: DMSO 0%, 113 µM cGMP 100%. activation, % at 11.4 µM. actives 0.083% (n = 340,000);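 active means percent activation above the mean of all tested compounds plus 3 SD, cut at about 19% in these data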;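 further: higher means more PKAc released from R1A so a rise in polarization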
# ATG4B inhibitor – inhibitors of human ATG4B cysteine protease; actives 0.51% (n = 340,000); inhibition, % at 8.33 µM; AID 504462; Q9Y4P1; ATG4B cleavage of LC3-PLA2, NBD-HPC fluorescence, 1 h
# Target sequence (Q9Y4P1 whole entry, looked up): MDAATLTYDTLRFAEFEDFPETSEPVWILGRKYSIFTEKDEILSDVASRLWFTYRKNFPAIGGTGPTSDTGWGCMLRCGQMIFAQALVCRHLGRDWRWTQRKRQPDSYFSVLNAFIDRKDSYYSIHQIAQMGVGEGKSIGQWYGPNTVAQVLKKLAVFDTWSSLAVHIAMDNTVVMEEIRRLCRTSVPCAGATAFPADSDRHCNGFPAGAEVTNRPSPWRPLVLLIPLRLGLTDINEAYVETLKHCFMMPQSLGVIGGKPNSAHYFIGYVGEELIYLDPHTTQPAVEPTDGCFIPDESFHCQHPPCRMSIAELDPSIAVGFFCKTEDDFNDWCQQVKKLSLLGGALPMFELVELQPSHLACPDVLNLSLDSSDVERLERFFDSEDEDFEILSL
# VLA-4 inh – inhibition in a human VLA-4 binding assay | AID 2557 | VLA-4 expressing cells, ligand binding flow cytometry | P13612 | inhibition, % (about 7 µM as worked out from the volumes in the protocol) | actives 0.2% (n = 330,000); in the data active means inhibition above about 50%
# PKA-R2B act – PKA-R2B complex activation; P22694+P31323; activation, % at 11.4 µM; PKA-R2B holoenzyme dissociation, Cy5-IP20 fluorescence polarization; R2B truncated from residue 108, S112A mutant; 0% DMSO only, 100% 113 µM cGMP; actives 0.079% (n = 340,000);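 active means activation above a cutoff set at the mean over all compounds plus 3 SD, cut at about 18% in these data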;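 further: higher means more holoenzyme dissociation and a rise in polarization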
# VLA-4 mod pick – human VLA-4 allosteric modulation in cherry picked compounds; shares compounds with VLA-4 inh; U937 cells, HUTS-21 LIBS mAb binding, flow cytometry; LDV ligand present at threefold Kd; inhibition, % at 6.7 µM; actives 2% (n = 1,300);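 further: 0% = ligand without compound and 100% = no ligand background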
# * hit, by the source's call; i = inactive; x = not tested or not shown. In the library only some 1.6% were active in any assay of this set; here they are far more common. Unless noted, no stated cut-off is given here; in the data, active means inhibition above about 40%; inactive means the rest.
SMILES,NRP1-CendR mod,PKA-R1A activ,ATG4B inhibitor,VLA-4 inh,PKA-R2B act,VLA-4 mod pick
CCOC(=O)c1c(C)[nH]c(C(=O)COC(=O)c2ccccn2)c1C,-19,13,-5,-10,1,-5
O=C(Cn1c(=O)oc2ccccc21)Nc1ccc(Br)cc1,14,7,-3,2,6,3
COc1ccc([N+](=O)[O-])cc1NC(=O)c1ccc(CN(c2ccc(C)c(C)c2)S(C)(=O)=O)cc1,2,0,-9,29,0,x
CCc1ccc([C@H]2C(C(=O)O)=C[C@@H](CC3CCCC3)N2S(=O)(=O)c2ccc(C)cc2)cc1,-11,-1,11,27,-15,8
Nc1c(C(=O)O)sc2nc3c(cc12)CCCC3,0,x,-4,-18,x,x
Clc1ccc(-c2nc3c4ccccc4ccn3c2Cc2ccsc2)cc1,-20,x,x,x,x,x
O=C(Cn1c(=O)c2c(ncn2Cc2ccccc2)n(Cc2ccccc2)c1=O)N1CCc2ccccc21,-5,9,16,10,-2,x
COC(=O)/C=C1/SC(=NC(=O)c2ccc(Cl)cc2)NC1=O,-18,0,-4,-8,7,x
O=c1c2[nH]c3cccc(Cl)c3c2ncn1CCN1CCCCC1,-7,-6,-3,-1,-1,5
COc1ccc(C2=NS(=O)(=O)N(C)C(C(=O)Nc3ccc(C)cc3)=C2)cc1,4,-4,1,8,-1,x
CCOC(=O)CSc1ccc2nnc(-c3cccs3)n2n1,13,-2,-10,51*,-17,16
O=C(O)CCc1nc(-c2ccccc2)c(-c2ccccc2)o1,x,x,x,51*,x,-1
Cc1ccc(S(=O)(=O)N2CCOCC2)cc1NC(=O)COC(=O)c1ccccc1OCc1c(C)noc1C,-3,-3,0,40,-1,-14
COc1ccccc1CNC(=O)C1CCN(S(=O)(=O)c2cccc([N+](=O)[O-])c2)CC1,5,-7,-1,1,-5,x
Cc1ccc2c(c1)N(CC(=O)NCC(C)c1ccccc1)C(=O)c1cccnc1O2 (stereo not drawn),-14,-6,-5,53*,12,3
CCOC(=O)c1c(C)[nH]c(C(=O)COC(=O)C2(C)CC2(Cl)Cl)c1C (stereo not drawn),-3,-12,-11,-9,-1,3
NS(=O)(=O)c1ccc(NC(=O)Nc2ccccc2)cc1,-6,16,4,3,5,-1
Cc1ccc(-c2nc(-c3ccccc3)no2)cc1,10,-8,-6,95*,-3,0
Cn1cc([N+](=O)[O-])c(C(=O)NC2CCCC2)n1,10,2,-8,x,-2,x
O=C(CNC(=O)c1sc2ccccc2c1Cl)NCc1cccc(C(F)(F)F)c1,12,-2,6,53*,-6,0
CN(C)c1ccc(-c2csc(C(O)c3ccc(F)c(F)c3)n2)cc1 (stereo not drawn),-2,x,x,x,x,x
Cc1nc(N2CCNCC2)c2c3c(sc2n1)CCCC3,-4,4,1,-1,0,x
N#Cc1ccc(C(=O)Nc2cc(S(=O)(=O)Nc3ccc(Cl)cc3)ccc2N2CCCCC2)cc1,-4,-7,-12,-6,-11,x
C#CCOCCOCCOCCNc1nc(N2CCN(C(=O)[C@H]([C@@H](C)CC)n3cc([C@@H](N)CO)nn3)CC2)nc(N2CCN(C(=O)[C@H](CCCCN)n3cc([C@@H](N)CO)nn3)CC2)n1,-1,-5,9,2,-15,x
Clc1ccc2c(N/N=C/c3ccc(Br)cc3)ccnc2c1,-11,1,31,51*,-4,12
SMILES,NRP1-CendR mod,PKA-R1A activ,ATG4B inhibitor,VLA-4 inh,PKA-R2B act,VLA-4 mod pick
Clc1ccc(C(c2ccccc2)N2CCNCC2)cc1 (stereo not drawn),-9,8,-5,2,5,x
COc1cccc(-c2sc3ccc(OC)cc3c2-c2ccc(OC)cc2F)c1,18,-6,1,15,-5,x
CN(CC(=O)Nc1ccc(Cl)c(Cl)c1)C(=O)CNC(=O)C1CCCCC1,2,-1,-8,11,-3,x
COc1ccc(NS(=O)(=O)c2cc(-c3cnc(C4CC4)o3)ccc2C)cc1,0,7,-3,26,-9,x
C/C(N)=C(/C#N)C(=O)CSc1nc2cc(Cl)ccc2s1,-1,-6,-6,-2,5,x
CCCCNC(=O)/C(C#N)=C/c1ccc(C(=O)OC)cc1,7,-1,-2,4,0,21
O=C(Nc1cccc(Cl)c1)Nc1cccc(C(=O)O)c1,-9,x,0,0,x,5
CSc1ccccc1C(=O)C1CCCN(S(=O)(=O)N(C)C)C1 (stereo not drawn),2,-6,10,52*,-6,-10
Cc1nn(-c2cc(N3CCOCC3)ccc2N)c(=O)c2ccccc12,2,-4,-10,64*,2,1
CCN(CC)S(=O)(=O)c1ccc(N2CCOCC2)c(NC(=O)c2cc(=O)[nH]c3ccccc23)c1,12,0,-2,51*,-3,-7
Cc1cc(C)nc(NS(=O)(=O)c2ccc(N)cc2)n1,-8,-3,-3,16,3,0
CCOC(=O)N1CCN(c2nc(C)c3c(n2)CC(C)CC3=O)CC1 (stereo not drawn),-13,0,-12,53*,-4,12
Cc1cc2nc(C3CCCCC3)c(Cc3ccccc3)n2c(C)c1Br,8,x,x,x,x,x
O=C1Cc2ccccc2C(=O)N1,5,x,x,x,x,x
CCOC(=O)[C@]12CCCC=C1N(Cc1ccco1)C(=O)[C@H](CC(=O)NCc1ccccc1)C2,13,x,x,x,x,x
CCc1nc2ccc(C(=O)N(C)CCCN(C)C)cn2c1N(C)Cc1cc2ccccc2s1,3,x,x,x,x,x
COC(=O)c1ccc(COC(=O)C2CCN(S(=O)(=O)c3ccccc3C(=O)OC)CC2)cc1,10,-10,-5,8,0,x
O=C(NCc1ccccc1F)C1CCN(C(=O)c2sccc2-n2cccc2)CC1,-7,-3,-2,111*,-10,9
CCOC(=O)c1c(C)[nH]c(C(=O)COC(=O)C2CC2)c1C,9,11,-4,x,0,-8
O=C(COC(=O)C1=COCCO1)Nc1ccccc1,3,4,5,2,3,x
COC(=O)Nc1ccc(S(=O)(=O)N2CCCc3ccccc32)cc1,-3,4,-21,79*,0,1
O=C(NCc1ccc(Cl)cc1)C(=O)N/N=C/c1ccc(Br)cc1,2,6,14,-2,2,x
